The source of these data is PubChem BioAssay (Tox21).

The structures appear in SMILES notation. Values without a mark were called inactive. Records with an inconclusive call do not appear. Calls of active or inactive are those of the source. Unless noted, calls follow the shape of the full dose curve.

Experiment [1] in a line: Nuclear factor erythroid 2-related factor 2/antioxidant responsive element (Nrf2/ARE) small molecule agonists: qHTS cell viability counter screen in human keratinocytes (AID 1919968; active = well fitted curve in the direction sought with a large enough effect in the repeat runs; an effect the other way counts as inactive or inconclusive; also: nearly all actives have a fitted effect of over 55% in size; also: potency is read from the fitted curve at half-maximal effect). Summed up:
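After a 5 h attachment period, ARE-reporter keratinocytes were dosed with compounds in DMSO and then cultured 23 h at 37 C. Cell viability came from CellTiter-Fluor signal read after a further 1 h.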

A short description of experiment [2]: Nuclear factor erythroid 2-related factor 2/antioxidant responsive element (Nrf2/ARE) small molecule agonists: luciferase reporter gene qHTS assay in human keratinocytes (AID 1919969). Also: nearly all actives have a fitted effect of over 35% in size. Also: potency is read from the fitted curve at half-maximal effect. A general note: Reporter assays use an easily measured gene product as a stand-in for the process of interest.
The target in experiment [3] is Gonadotropin-releasing hormone receptor (Homo sapiens) (UniProt P30968). The experiment is described as follows: Human gonadotropin-releasing hormone receptor (GnRHR) small molecule agonists, calcium flux assay in GnRHR-HEK293 cells (AID 1920063). Also: nearly all actives have a fitted effect of over 35% in size. Summed up: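 We seeded human GnRHR-expressing HEK293 cells for 18 hours, loaded them with calcium dye for an hour at 37 C, added test compounds, and recorded fluorescence intensity kinetically for three minutes.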
In general terms: Calcium flux is commonly read through the fluorescence of an indicator in the cells.

For experiment [4], the target named is KiSS-1 receptor (Homo sapiens) (UniProt Q969F8). The experiment is described as follows: Human kisspeptin (KISS1R) small molecule agonists, calcium flux assay in KISS1R-HEK293 cells (AID 1920064; active = well fitted curve in the direction sought with a large enough effect in the repeat runs; an effect the other way counts as inactive or inconclusive). In a few lines: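 Kinetic calcium assay, 1 s sampling over 3 min at Ex/Em 480/540, in HEK293 cells engineered with human KISS1R; compounds delivered in DMSO after 1 h dye loading.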

The nature of experiment [5]: G protein-coupled receptor (GPCR) small molecule agonists, calcium flux assay: HEK293 wild type cell line counter screen (AID 1920065). In a few lines: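 Calcium-sensitive dye, loaded 1 h at 37 C into cells cultured 18 h, reports compound-evoked calcium release as fluorescence (Ex/Em 480/540), measured over 3 min. Agonist mode; 15-point titrations, triplicate.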
Experiment [6] in a line: p53 small molecule agonists, cell-based qHTS assay with human liver microsomes (AID 1963577).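 Also: p53 response element beta-lactamase reporter cells with liver microsomes plus NADPH.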 In a few lines:
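Steps: plate p53RE-bla cells, incubate 5 h at 37 C; add compound in DMSO; add microsomes (0.5 mg/mL final) and NADPH (0.5 mg/mL final); incubate 16 h at 37 C; add LiveBLAzer, 2 h RT; read fluorescence.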
(qHTS replaces the single test concentration by a dilution series.)

Experiment [7] can be described thus: p53 small molecule agonists, cell-based qHTS assay with rat liver microsomes (AID 1963578). In a few lines:
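Metabolic activation is supplied by rat liver microsomes with NADPH (each 0.5 mg/mL final). p53RE-bla cells incubate with compound 16 h at 37 C; reporter activity is measured by LiveBLAzer fluorescence.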

The nature of experiment [8]: p53 small molecule agonists, cell-based qHTS assay with human liver microsomes: qHTS cell viability counter screen (AID 1963579). Also: nearly all actives have a fitted effect of over 45% in size. In a few lines:
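After the 460/530 nm beta-lactamase read, CellTiter-Glo was added to the same wells and luminescence measured after 30 min at room temperature, giving viability of p53RE-bla cells treated 16 h with compounds plus microsomes and NADPH.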

Experiment [9] can be described thus: p53 small molecule agonists, cell-based qHTS assay with rat liver microsomes: qHTS cell viability counter screen (AID 1963580). Also: nearly all actives have a fitted effect of over 45% in size. In a few lines:
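HCT-116 p53RE-bla, 4,000 cells/well, 5 h pre-incubation; cpd + rat liver microsomes 0.5 mg/mL + NADPH 0.5 mg/mL (final); 16 h, 37 C; CellTiter-Glo, 30 min RT; luminescence.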

Experiment [10] concerns the target 5-hydroxytryptamine receptor 2A (Homo sapiens) (UniProt P28223). The experiment can be described thus: 5-hydroxytryptamine receptor 2A (HTR2A) small molecule antagonists, cell-based qHTS assay (AID 1963586). Also: nearly all actives have a fitted effect of over 45% in size. Also: potency is read from the fitted curve at half-maximal effect. Summed up: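 Antagonist-mode intracellular calcium assay: DOI (4 nM) added after 5 min compound pre-incubation at room temperature to dye-loaded HTR2A-CHO cells. Fluorescence followed for 3 min, sampled every second.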

Experiment [11] has the same target. The experiment can be described thus: 5-hydroxytryptamine receptor 2A (HTR2A) small molecule agonists, cell-based qHTS assay (AID 1963587). Also: nearly all actives have a fitted effect of over 30% in size. Summed up: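 Kinetic calcium-flux fluorescence (2 min, 1 sec intervals) after compound addition in agonist mode. HTR2A-CHO cells were cultured 18 h, then dye-loaded 1 h at 37 C.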
Experiment [12] deals with Muscarinic acetylcholine receptor M1 (Homo sapiens) (UniProt P11229). The experiment can be described thus: Cholinergic receptor muscarinic 1 (CHRM1) small molecule antagonists, cell-based qHTS assay (AID 1963588). Also: nearly all actives have a fitted effect of over 40% in size. Also: potency is read from the fitted curve at half-maximal effect. In a few lines:
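CHRM1-CHO calcium-flux assay, antagonist mode. Cells were seeded 18 h, dye-loaded 1 h at 37 C and given compound for 5 min at RT, then acetylcholine was added at 50nM. FDSS fluorescence was read 3 min; 15 concentrations, three runs.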

Experiment [13] shares this target. The experiment can be described thus: Cholinergic receptor muscarinic 1 (CHRM1) small molecule agonists, cell-based qHTS assay (AID 1963589). Also: nearly all actives have a fitted effect of over 35% in size. In a few lines: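 Measures agonist-induced intracellular calcium rise. Stable human CHRM1 CHO line, 1 h dye load at 37 C, compounds from DMSO, kinetic fluorescence read.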
Experiment [14] deals with Beta-2 adrenergic receptor (Homo sapiens) (UniProt P07550). The experiment is described as follows: Adrenergic beta2 receptor (ADRB2) small molecule antagonists, cell-based qHTS assay (AID 1963592). Also: series mostly up to about 92 µM; nearly all actives have a fitted effect of over 50% in size. Summed up:
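Cells (CHO, stable ADRB2 overexpression) incubated 18-20hr at 37C; compounds added from DMSO; agonist mix (1nM isoproterenol, 100uM IBMX, 25uM Ro-20-1724) added; 0.5hr RT; d2-cAMP and anti-cAMP-cryptate added; 1hr RT; 665/615 nm read.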

The target of experiment [15] is D(2) dopamine receptor (Homo sapiens) (UniProt P14416). The experiment can be described thus: Dopamine D2 receptor (DRD2) small molecule agonists, cell-based qHTS assay (AID 1963594). Also: nearly all actives have a fitted effect of over 35% in size. Also: potency is read from the fitted curve at half-maximal effect. Summed up:
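cAMP accumulation in DRD2-HEK293 cells measured by HTRF after 1 h detection; compounds added 10 min before NKH477 (200nM […]) forskolin-analogue stimulation, 30 min at room temperature, with Ro20-1724 present at 0.1 mM final.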

The nature of experiment [16]: p53 small molecule agonists, cell-based qHTS assay (AID 1963582; active = well fitted activation curve with a large enough effect in the signal ratio in the repeat runs, not every such curve was filed as active; the % refers to the signal ratio). In a few lines: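 In this cell-based concentration-response screen, a p53 response element drives beta-lactamase; cells received DMSO-borne compounds after 5 h culture and were incubated a further 16 h before FRET substrate development.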
Experiment [17] in a line: cAMP Responsive Elements (CRE) small molecule agonists, cell-based qHTS assay (AID 1963590). In a few lines: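 A CRE-responsive beta-lactamase reporter in HEK 293T cells was used. Treatment ran 3 h at 37 C; detection used LiveBLAzer B/G FRET substrate for 2 h at room temperature.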
The nature of experiment [18]: cAMP Responsive Elements (CRE) small molecule antagonists, cell-based qHTS assay (AID 1963591; active = well fitted inhibition curve with a large enough effect in the signal ratio in the repeat runs, not every such curve was filed as active; the % refers to the signal ratio). Summed up: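 HEK293T cells carrying a CRE-driven beta-lactamase reporter receive compound and NKH477 (0.25 uM final) for 3 h. Fluorescence from LiveBLAzer B/G FRET substrate is read after 2 h at room temperature.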
Experiment [19] concerns the target D(2) dopamine receptor (Homo sapiens) (UniProt P14416). The experiment can be described thus: Dopamine D2 receptor (DRD2) small molecule antagonists, cell-based qHTS assay (AID 1963595; active = well fitted inhibition curve with a large enough effect in the signal ratio in the repeat runs, with a control signal flat; the % refers to the signal ratio; also: potency is read from the fitted curve at half-maximal effect). Summed up:
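Readout: HTRF cAMP, cAMP-d2 competing with cellular cAMP for anti-cAMP cryptate, read after 1 h. Cells: DRD2-HEK293. Conditions: 0.1 mM Ro20-1724, 12 nM quinpirole, 200 nM NKH477, 30 min RT.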

Experiment [20] is described as follows: p53 small molecule agonists, cell-based qHTS assay: qHTS cell viability counter screen (AID 1963581). Also: nearly all actives have a fitted effect of over 45% in size. Summed up:
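Following 5 h attachment, HCT-116 p53RE-bla cells took up compound for 16 h at 37 C; the reporter was read with B/G FRET substrate (2 h RT), and viability then via CellTiter-Glo ATP luminescence.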

Sequence of Gonadotropin-releasing hormone receptor (Homo sapiens) (P30968 whole entry, looked up): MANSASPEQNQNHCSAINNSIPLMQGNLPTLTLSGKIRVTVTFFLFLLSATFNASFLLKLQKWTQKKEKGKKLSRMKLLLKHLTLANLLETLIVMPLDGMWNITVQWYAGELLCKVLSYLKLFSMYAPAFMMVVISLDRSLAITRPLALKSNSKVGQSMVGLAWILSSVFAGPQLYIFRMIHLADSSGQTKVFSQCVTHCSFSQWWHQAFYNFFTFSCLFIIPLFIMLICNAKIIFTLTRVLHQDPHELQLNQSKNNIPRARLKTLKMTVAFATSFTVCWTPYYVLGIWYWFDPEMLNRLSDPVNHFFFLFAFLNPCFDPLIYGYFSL
Sequence of 5-hydroxytryptamine receptor 2A (Homo sapiens) (P28223 whole entry, looked up): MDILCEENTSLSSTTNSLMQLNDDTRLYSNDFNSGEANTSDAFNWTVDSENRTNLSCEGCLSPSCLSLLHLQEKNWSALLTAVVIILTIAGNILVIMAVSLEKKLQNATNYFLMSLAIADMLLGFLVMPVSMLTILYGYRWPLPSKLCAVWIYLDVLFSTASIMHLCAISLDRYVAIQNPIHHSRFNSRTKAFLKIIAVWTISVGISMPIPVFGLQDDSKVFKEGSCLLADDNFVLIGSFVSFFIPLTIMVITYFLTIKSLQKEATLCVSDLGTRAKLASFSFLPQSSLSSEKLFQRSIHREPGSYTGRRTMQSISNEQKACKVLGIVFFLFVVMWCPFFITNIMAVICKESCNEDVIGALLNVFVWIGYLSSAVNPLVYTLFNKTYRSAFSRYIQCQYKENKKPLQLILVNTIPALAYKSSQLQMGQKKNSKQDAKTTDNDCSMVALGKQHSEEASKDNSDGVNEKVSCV
Sequence of D(2) dopamine receptor (Homo sapiens) (P14416 whole entry, looked up): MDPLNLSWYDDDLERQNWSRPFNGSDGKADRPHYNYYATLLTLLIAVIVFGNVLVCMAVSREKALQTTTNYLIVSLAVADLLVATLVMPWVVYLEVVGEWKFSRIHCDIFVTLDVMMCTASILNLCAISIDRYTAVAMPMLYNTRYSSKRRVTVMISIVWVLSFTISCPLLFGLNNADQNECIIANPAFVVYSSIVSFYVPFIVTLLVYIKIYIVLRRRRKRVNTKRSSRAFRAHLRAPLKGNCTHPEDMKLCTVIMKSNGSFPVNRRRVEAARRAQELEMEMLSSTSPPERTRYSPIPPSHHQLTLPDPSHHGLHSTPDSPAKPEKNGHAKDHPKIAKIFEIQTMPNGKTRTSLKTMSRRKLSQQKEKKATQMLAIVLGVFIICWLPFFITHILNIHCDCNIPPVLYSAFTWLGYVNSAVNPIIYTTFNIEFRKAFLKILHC
Sequence of Muscarinic acetylcholine receptor M1 (Homo sapiens) (P11229 whole entry, looked up): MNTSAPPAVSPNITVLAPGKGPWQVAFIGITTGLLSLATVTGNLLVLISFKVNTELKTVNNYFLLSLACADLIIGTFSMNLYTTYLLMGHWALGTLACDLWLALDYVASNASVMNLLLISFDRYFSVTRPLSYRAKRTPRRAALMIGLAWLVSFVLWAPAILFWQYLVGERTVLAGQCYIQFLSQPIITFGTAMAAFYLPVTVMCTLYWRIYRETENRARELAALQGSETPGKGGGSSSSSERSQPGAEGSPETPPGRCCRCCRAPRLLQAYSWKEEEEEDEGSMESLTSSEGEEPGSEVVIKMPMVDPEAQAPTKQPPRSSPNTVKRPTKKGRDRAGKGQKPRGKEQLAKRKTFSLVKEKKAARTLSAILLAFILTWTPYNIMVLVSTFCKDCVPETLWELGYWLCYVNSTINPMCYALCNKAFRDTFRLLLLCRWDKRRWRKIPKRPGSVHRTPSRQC
Sequence of KiSS-1 receptor (Homo sapiens) (Q969F8 whole entry, looked up): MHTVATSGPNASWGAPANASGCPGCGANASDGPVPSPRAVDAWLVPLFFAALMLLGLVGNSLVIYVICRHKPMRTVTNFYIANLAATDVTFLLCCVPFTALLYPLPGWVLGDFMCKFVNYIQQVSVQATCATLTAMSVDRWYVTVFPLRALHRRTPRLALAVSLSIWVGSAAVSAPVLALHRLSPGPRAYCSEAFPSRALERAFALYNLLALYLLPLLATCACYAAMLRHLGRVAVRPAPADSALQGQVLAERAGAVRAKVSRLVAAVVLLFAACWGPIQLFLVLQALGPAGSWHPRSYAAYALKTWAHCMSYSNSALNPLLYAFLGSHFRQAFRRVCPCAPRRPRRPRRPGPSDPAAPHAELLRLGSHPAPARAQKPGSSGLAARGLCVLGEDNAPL
Sequence of Beta-2 adrenergic receptor (Homo sapiens) (P07550 whole entry, looked up): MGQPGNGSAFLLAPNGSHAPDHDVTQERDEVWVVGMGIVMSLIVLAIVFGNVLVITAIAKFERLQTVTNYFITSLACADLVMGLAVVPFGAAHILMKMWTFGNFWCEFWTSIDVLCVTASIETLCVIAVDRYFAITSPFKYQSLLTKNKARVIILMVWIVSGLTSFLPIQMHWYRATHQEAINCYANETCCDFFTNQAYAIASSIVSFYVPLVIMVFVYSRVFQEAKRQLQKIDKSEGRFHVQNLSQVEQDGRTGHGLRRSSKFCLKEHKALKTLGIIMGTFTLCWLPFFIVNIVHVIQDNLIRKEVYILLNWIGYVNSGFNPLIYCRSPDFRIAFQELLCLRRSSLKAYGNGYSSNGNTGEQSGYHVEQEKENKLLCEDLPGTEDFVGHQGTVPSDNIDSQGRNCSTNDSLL

With `Cc1ccccc1C(=O)Nc1cccc(OC(C)C)c1`, the Potency result in experiment [1], in [2], in [3], in [4], in [5] and in experiment [6] was “inactive” each time. Moreover, the Potency result in experiment [7], in experiment [8], in experiment [9], in [10], in [11] and in experiment [12] was “inactive” throughout. Besides, the Potency entry in [13], in experiment [14] and in experiment [15] was “inactive” throughout.
Take `CC(C)CCCCCCCOC(=O)c1ccccc1C(=O)OCCCCCCCC(C)C`: the Potency entry in experiment [1], in experiment [2], in experiment [3], in [4], in experiment [5] and in experiment [6] was “inactive” each time. Also, the Potency result in [7], in experiment [8], in experiment [9], in experiment [16], in experiment [10] and in [11] was “inactive” in each case. Moreover, the Potency result in experiment [12], in experiment [13], in experiment [17], in experiment [18], in [14] and in [15] was “inactive” each time. In addition, the Potency result in [19] was “inactive”.
With `COc1ccc(C(c2ccc(OC)cc2)C(Cl)(Cl)Cl)cc1`, the Potency in experiment [1] is 19200 nM (active); in experiment [2], 27100 nM (active). Moreover, the Potency result in experiment [3], in [4], in [5], in experiment [6], in experiment [7] and in experiment [8] was “inactive” each time. Also, the Potency entry in experiment [9], in [20], in experiment [10], in [11], in [13] and in experiment [14] was “inactive” each time.
For the compound `CCCCOC(=O)[C@@H](C)Oc1ccc(Oc2ccc(C#N)cc2F)cc1`, the Potency result in experiment [1], in [2], in experiment [3], in [4], in experiment [5] and in [6] was “inactive” in each case. The Potency result in experiment [7], in experiment [8], in experiment [9], in [20], in experiment [10] and in experiment [13] was “inactive” in each case. Besides, the Potency result in experiment [14], in [15] and in experiment [19] was “inactive” throughout. Moreover, in experiment [12], the Potency is 1660 nM (active).
As to `CCOc1ccc(C(C)(C)COCc2cccc(Oc3ccccc3)c2)cc1`, the Potency entry in experiment [1], in [2], in experiment [3], in experiment [4], in [5] and in experiment [6] was “inactive” throughout. The Potency entry in [7], in experiment [8], in experiment [9], in [16], in experiment [10] and in experiment [12] was “inactive” each time. For the same compound, the Potency entry in experiment [13], in [17], in experiment [18], in experiment [14], in experiment [15] and in [19] was “inactive” in each case.
As to `CC(O)(CS(=O)(=O)c1ccc(F)cc1)C(=O)Nc1ccc(C#N)c(C(F)(F)F)c1` (stereo not drawn), the Potency result in [1], in experiment [2], in experiment [3], in experiment [4], in experiment [5] and in [6] was “inactive” each time. The Potency entry in [7], in experiment [8], in experiment [9], in [20], in [18] and in experiment [14] was “inactive” in each case. In addition, the Potency result in [15] is “inactive”.
Regarding `CN1C[C@@H](NS(=O)(=O)N(C)C)C[C@@H]2c3cccc4c3c(cn4C)C[C@H]21`, the Potency entry in [1], in experiment [2], in experiment [3], in experiment [4], in experiment [5] and in [6] was “inactive” in each case. In addition, the Potency result in experiment [7], in experiment [8], in [9], in [16], in [11] and in experiment [12] was “inactive” each time. Further, the Potency result in [13], in experiment [17] and in [14] was “inactive” in each case. Further, the Potency was 130 nM (active) in experiment [10], 3760 nM (active) in experiment [15] and 1190 nM (active) in experiment [19].
